# Results reported in PubChem BioAssay (NCATS).
# Inconclusive results are not listed. A number with no mark means an inactive call. Calls of active or inactive are those of the source. Unless noted, calls come from the whole dose curve; as a rule, active = well fitted curve in either direction with a large enough effect (not every such curve was filed as active); inconclusive = small, poorly fitted or top-dose-only effect, or another doubt; inactive = flat fitted curve, though single readings scatter.
# Key:
# [1] = Cell Viability - SK-N-SH (AID 435; calls by dose curve;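 note: potency is the fitted concentration of half-maximal effect; compound exposure lasted 40 h at 37 °C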); details: SK-N-SH neuroblastoma cell viability qHTS
# Procedure, shortened: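 Human neuroblastoma line, 40 h exposure at 37 °C, ATP quantified via luciferase luminescence; DMSO and 100 uM tamoxifen define 0 and 100% inhibition for AC50 fitting.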
# [2] = Cell Viability - LYMP2-009 (AID 968; active = well fitted curve in the direction sought with a large enough effect; an effect the other way counts as inactive or inconclusive;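 note: cells exposed to compound for 24 h at 37 °C; nearly all actives have a fitted effect of over 55% in size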; note: potency is the fitted concentration of half-maximal effect)
# [3] = Cell Viability - LYMP2-011 (AID 969; active = well fitted curve in the direction sought with a large enough effect; an effect the other way counts as inactive or inconclusive;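 note: cells exposed to compound for 24 hours; nearly all actives have a fitted effect of over 60% in size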; note: potency is the fitted concentration of half-maximal effect)
# Procedure, shortened: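 2500 cells/well, 5 hr 37 C; compound added, 24 hr 37 C; CellTiter-Glo 30 min RT; luminescence. qHTS concentration-response, Hill-equation AC50. Tetraoctylammonium bromide positive control.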
# [4] = Cell Viability - LYMP2-014 (AID 983; active = well fitted curve in the direction sought with a large enough effect; an effect the other way counts as inactive or inconclusive;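 note: potency is the fitted concentration of half-maximal effect; cells exposed to compound for 24 h at 37 °C; nearly all actives have a fitted effect of over 50% in size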)
# Procedure, shortened: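 Luminescent ATP signal (CellTiter-Glo, 30 min at room temperature) serves as the viability read-out after 24 hr compound exposure at 37 C. Cells were seeded at 2500 per well and settled 5 hr beforehand.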
# [5] = Cell Viability - LYMP1-002 - Assay at 40 hr (AID 994; active = well fitted curve in the direction sought with a large enough effect; an effect the other way counts as inactive or inconclusive; note: potency is the fitted concentration of half-maximal effect; nearly all actives have a fitted effect of over 60% in size)
# Procedure, shortened: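 Luminescent ATP signal served as the viability readout, with decreases taken as toxicity. Cells were treated with compounds across a concentration range for 40 hours at 37 C, and AC50 values came from standard Hill modeling.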
# [6] = target: Tumor necrosis factor (Homo sapiens) (UniProt P01375); test: qHTS assay to identify small molecules that stimulate Tumor Necrosis Factor-alpha (TNF-alpha) secretion (AID 651757; active = well fitted curve in the direction sought with a large enough effect in the signal ratio; the % refers to the signal ratio; note: 0% is about no effect)
# Procedure, shortened: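 Read-out is HTRF, a TR-FRET sandwich of cryptate- and XL665-labeled anti-TNF-alpha antibodies detecting cytokine secreted by THP-1 cells. Cells had been incubated with test compounds at 37 C for 17 hrs beforehand.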
# [7] = Cell Viability - LYMP2-007 (AID 979; active = well fitted curve in the direction sought with a large enough effect; an effect the other way counts as inactive or inconclusive;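 note: cells exposed to compound for 24 h before reading; nearly all actives have a fitted effect of over 60% in size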; note: potency is the fitted concentration of half-maximal effect)
# Procedure, shortened: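 Luminescent ATP signal (CellTiter-Glo) serves as the viability read-out after 24 hr compound treatment of lymphoblastoid cells in complete medium at 37 C. Concentration-response data were fitted to the Hill equation to give AC50 values.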
# [8] = target: Estrogen receptor (Homo sapiens) (UniProt P03372); test: qHTS assay for small molecule agonists of estrogen receptor alpha signaling (AID 588514; calls by dose curve;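 note: 0% = vehicle only and 100% = reference agonist; nearly all actives have a fitted effect of over 70% in size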)
# Procedure, shortened: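 Cells were plated at 5000/well, incubated 4 hrs at 37 C, dosed with compound titration series, incubated 18 hrs at 37 C, loaded with CCF4 dye for 2 hrs at RT, then fluorescence was read.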
# [9] = target: Glucocorticoid receptor (Homo sapiens) (UniProt P04150); test: qHTS assay for small molecule antagonists of glucocorticoid receptor signaling (AID 588533; active = well fitted inhibition curve with a large enough effect in the signal ratio, with a control signal flat, not every such curve was filed as active; the % refers to the signal ratio; note: potency is the fitted concentration of half-maximal effect; for activity change, negative = inhibition: % is set by controls: 0 for no effect and ±100 for the full control effect)
# Procedure, shortened: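 Antagonist-mode qHTS: compound titrations added to GRE-bla HeLa cells, then dexamethasone 2 nM final; 18 h, 37 C. CCF4 FRET fluorescence normalized to dexamethasone and DMSO; IC50 from Hill fit.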
# [10] = target: Voltage-gated inwardly rectifying potassium channel KCNH2 (Homo sapiens) (UniProt Q12809); test: qHTS Assay for Small Molecule Inhibitors of the Human hERG Channel Activity (AID 588834; active = well fitted curve in the direction sought with a large enough effect; an effect the other way counts as inactive or inconclusive;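 note: lower thallium flux fluorescence means stronger hERG block; nearly all actives have a fitted effect of over 50% in size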; note: potency is the fitted concentration of half-maximal effect)
# Procedure, shortened: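 Blockade is seen as reduced FluxOR thallium-flux fluorescence in U2OS cells expressing hERG from a BacMam construct, in Opti-MEM with 2% FCS. Concentration-response data fitted to the Hill equation for AC50.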
# [11] = Cell Viability - LYMP2-025 (AID 976; active = well fitted curve in the direction sought with a large enough effect; an effect the other way counts as inactive or inconclusive;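 note: cells exposed to compound for 24 h at 37 °C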; note: potency is the fitted concentration of half-maximal effect)
# Procedure, shortened: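 Seed 2500 LYMP2-025 cells/well; 5 hr at 37 C; add compound; 24 hr at 37 C; add CellTiter-Glo; 30 min RT; read luminescence. AC50 from Hill-modelled concentration-response.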
# [12] = target: Vitamin D3 receptor (Homo sapiens) (UniProt P11473); test: qHTS assay for small molecule antagonists of vitamin D receptor signaling (AID 588541; calls by dose curve;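 note: receptor activated by calcitriol during compound treatment; % is set by controls: 0 for no effect and ±100 for the full control effect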)
# Procedure, shortened: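 VDR-UAS-bla HEK293T cells in 2% charcoal-stripped FBS were stimulated with 1-alpha,25-dihydroxyvitamin D3 (3 nM final) plus compound for 16 h at 37 C. The beta-lactamase CCF4 readout was normalized to 50 nM agonist and DMSO, and Hill fits gave IC50.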
# [13] = target: Vitamin D3 receptor (Homo sapiens) (UniProt P11473); test: qHTS assay for small molecule agonists of vitamin D receptor signaling (AID 588543; calls by dose curve;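 note: 0% = DMSO basal and 100% = reference agonist control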)
# Procedure, shortened: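 Measured: β-lactamase reporter activity (CCF4, 405 nm excitation, 460/530 nm emission) in HEK293T VDR-UAS-bla cells after 16 h compound exposure at 37 °C. Normalization against 50 nM 1α,25-dihydroxyvitamin D3 and DMSO; Hill-fit EC50.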
# [14] = AP1 Signaling Pathway (AID 357); details: ME-180 AP-1-bla reporter, EGF-induced, beta-lactamase ratio, 5 h;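 note: ME-180 reporter cells stimulated with EGF at its EC50 level; % is set by controls: 0 for no effect and ±100 for the full control effect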
# Procedure, shortened: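 Cells are seeded overnight, exposed to compound titrations and an EC50 level of EGF for 5 hours at 37 °C, then loaded with CCF4 dye for 2.5 hours. Beta-lactamase activity under the AP-1 element is read as a blue/green ratio.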
# [15] = Stat Signaling Pathway (AID 446); details: ME-180 (cervical carcinoma) SIE beta-lactamase reporter, IL-6 stimulated, 5 h;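 note: ME-180 cervical cancer cells given 40 pM IL-6 alongside compound; SIE-controlled beta-lactamase reporter measured as 460/530 nm FRET emission ratio; % is set by controls: 0 for no effect and ±100 for the full control effect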
# Procedure, shortened: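 IL-6/STAT signaling read in ME-180 cells via an SIE beta-lactamase reporter. Stimulus was 40 pM IL-6 (its AC50) for 5 hrs, so both activation and inhibition register.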
# [16] = Cell Viability - Hek293 (AID 427;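 active = compounds whose dose-response curve shows a full or clear partial loss of cell viability, called from curve shape rather than a numeric limit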;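 note: potency is the fitted concentration of half-maximal effect; cells exposed to compound for 40 hours at 37 °C before reading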); details: qHTS
# Procedure, shortened: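 AC50 values derive from Hill-modelled concentration-response of ATP-based luminescence, normalized between DMSO-only and 100 uM tamoxifen controls. Cells were exposed in complete culture medium for 40 hr at 37 °C before detection.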
# [17] = Cell Viability - LYMP2-008 (AID 980; active = well fitted curve in the direction sought with a large enough effect; an effect the other way counts as inactive or inconclusive;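 note: cells exposed to compound for 24 h at 37 °C; % is set by controls: 0 for no effect and ±100 for the full control effect; nearly all actives have a fitted effect of over 60% in size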)
# Procedure, shortened: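 qHTS, human lymphoblastoid line, 2500 cells/well; 5 hr preincubation, 24 hr compound, 37 C. CellTiter-Glo ATP luminescence. AC50 via Hill equation. Tetraoctylammonium bromide positive control.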
# [18] = at 7.69 µM (top of the series) unless noted
# Glucocorticoid receptor (Homo sapiens), sequence (P04150 whole entry, looked up): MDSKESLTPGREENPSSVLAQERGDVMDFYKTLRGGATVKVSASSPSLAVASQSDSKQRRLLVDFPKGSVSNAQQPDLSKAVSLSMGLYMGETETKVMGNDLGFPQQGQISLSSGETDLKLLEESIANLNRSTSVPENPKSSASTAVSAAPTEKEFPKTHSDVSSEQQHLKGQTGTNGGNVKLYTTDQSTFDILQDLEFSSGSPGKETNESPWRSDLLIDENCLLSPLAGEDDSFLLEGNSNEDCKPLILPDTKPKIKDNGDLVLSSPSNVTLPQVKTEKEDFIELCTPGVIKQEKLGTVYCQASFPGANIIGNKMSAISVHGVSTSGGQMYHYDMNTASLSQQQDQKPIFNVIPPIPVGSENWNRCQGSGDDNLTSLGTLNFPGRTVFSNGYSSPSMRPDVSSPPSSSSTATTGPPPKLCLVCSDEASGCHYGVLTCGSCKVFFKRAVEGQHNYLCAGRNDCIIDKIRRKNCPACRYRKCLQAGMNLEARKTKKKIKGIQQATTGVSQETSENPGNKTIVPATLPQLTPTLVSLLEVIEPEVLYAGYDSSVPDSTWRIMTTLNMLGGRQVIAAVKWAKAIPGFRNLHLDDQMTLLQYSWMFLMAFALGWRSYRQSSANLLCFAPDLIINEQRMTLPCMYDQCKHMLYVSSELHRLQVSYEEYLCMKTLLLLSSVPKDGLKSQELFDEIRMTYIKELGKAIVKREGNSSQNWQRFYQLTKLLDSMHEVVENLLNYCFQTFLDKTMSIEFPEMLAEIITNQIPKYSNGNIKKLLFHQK
# Voltage-gated inwardly rectifying potassium channel KCNH2 (Homo sapiens), sequence (Q12809 whole entry, looked up): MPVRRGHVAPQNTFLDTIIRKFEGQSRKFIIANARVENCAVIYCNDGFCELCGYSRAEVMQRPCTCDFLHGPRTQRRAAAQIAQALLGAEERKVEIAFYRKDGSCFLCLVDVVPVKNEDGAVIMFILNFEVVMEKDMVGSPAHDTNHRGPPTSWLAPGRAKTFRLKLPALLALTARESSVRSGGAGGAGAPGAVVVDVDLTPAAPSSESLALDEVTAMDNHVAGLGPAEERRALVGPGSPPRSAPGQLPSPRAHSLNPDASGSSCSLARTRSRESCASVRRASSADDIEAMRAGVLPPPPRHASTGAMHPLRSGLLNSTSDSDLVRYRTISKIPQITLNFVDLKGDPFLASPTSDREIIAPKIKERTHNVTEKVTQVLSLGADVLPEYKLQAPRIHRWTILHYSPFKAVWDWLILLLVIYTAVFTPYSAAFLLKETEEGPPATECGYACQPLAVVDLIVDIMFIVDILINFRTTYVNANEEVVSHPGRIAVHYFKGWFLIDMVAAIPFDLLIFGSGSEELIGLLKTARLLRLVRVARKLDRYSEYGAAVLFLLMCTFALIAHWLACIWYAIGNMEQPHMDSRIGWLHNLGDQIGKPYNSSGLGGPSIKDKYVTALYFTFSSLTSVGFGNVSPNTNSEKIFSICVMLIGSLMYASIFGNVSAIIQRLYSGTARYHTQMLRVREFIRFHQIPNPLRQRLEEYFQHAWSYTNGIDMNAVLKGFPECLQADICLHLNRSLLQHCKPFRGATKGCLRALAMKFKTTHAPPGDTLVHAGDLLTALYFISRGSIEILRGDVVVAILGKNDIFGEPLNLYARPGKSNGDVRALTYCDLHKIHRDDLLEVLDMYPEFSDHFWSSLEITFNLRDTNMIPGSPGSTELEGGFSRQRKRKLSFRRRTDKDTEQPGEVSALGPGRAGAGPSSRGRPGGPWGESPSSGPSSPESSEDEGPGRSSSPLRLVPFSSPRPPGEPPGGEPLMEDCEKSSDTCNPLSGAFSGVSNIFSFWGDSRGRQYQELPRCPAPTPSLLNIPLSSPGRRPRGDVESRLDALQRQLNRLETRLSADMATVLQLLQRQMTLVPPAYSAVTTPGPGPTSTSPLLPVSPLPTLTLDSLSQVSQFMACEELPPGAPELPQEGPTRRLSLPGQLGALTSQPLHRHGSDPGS
# Estrogen receptor (Homo sapiens), sequence (P03372 whole entry, looked up): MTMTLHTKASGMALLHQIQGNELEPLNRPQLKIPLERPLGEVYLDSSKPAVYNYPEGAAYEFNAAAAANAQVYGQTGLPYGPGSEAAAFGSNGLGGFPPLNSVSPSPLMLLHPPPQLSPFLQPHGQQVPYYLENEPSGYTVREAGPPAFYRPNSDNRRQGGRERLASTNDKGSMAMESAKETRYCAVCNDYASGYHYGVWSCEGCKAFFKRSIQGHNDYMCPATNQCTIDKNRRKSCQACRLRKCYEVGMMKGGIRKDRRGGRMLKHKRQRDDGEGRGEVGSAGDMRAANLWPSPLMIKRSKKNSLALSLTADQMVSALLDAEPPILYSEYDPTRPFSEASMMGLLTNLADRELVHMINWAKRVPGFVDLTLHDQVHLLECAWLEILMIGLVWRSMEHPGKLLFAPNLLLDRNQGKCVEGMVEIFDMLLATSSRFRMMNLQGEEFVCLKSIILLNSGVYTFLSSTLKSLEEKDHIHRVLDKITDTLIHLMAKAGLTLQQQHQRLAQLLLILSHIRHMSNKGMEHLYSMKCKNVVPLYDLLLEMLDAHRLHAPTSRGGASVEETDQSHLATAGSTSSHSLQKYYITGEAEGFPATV
# Vitamin D3 receptor (Homo sapiens), sequence (P11473 whole entry, looked up): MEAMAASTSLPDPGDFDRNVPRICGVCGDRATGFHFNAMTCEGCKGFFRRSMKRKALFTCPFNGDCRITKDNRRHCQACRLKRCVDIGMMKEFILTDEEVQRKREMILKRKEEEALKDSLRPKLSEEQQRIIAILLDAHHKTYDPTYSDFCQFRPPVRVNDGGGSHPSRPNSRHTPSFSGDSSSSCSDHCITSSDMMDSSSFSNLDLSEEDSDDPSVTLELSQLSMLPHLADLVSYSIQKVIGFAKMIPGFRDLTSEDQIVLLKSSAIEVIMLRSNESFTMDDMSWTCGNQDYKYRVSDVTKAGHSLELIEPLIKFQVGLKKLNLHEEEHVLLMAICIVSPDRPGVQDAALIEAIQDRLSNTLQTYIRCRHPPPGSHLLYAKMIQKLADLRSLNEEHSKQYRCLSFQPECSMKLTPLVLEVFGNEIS
# Tumor necrosis factor (Homo sapiens), sequence (P01375 whole entry, looked up): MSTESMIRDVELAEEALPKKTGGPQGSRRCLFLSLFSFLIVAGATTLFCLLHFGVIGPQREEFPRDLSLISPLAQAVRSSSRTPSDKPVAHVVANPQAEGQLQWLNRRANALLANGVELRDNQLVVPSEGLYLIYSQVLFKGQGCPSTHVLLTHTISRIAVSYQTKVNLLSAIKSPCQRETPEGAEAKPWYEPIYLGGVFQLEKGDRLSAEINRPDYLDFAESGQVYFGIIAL
structure (smiles),measurement,setting,value
CC1=C(/C=C/C(C)=C/C=C/C(C)=C/C=O)C(C)(C)CCC1,Potency,[1],42.3 µM (active)
same,Potency,[2],39.8 µM (active)
same,Potency,[3],63.1 µM (active)
same,Potency,[4],50.1 µM (active)
same,Potency,[5],50.1 µM (active)
same,Potency,[6],inactive
C1CCCNCC1,Potency,[2],inactive
same,Potency,[3],inactive
same,Potency,[7],inactive
same,Potency,[8],inactive
same,Potency,[9],inactive
same,Potency,[10],inactive
Oc1cc2c(cc1O)[C@H]1c3ccc(O)c(O)c3OC[C@@]1(O)C2,Potency,[2],39.8 µM (active)
same,Potency,[11],50.1 µM (active)
same,Potency,[7],39.8 µM (active)
same,Potency,[8],inactive
CN(C)c1ccc(C(=N)c2ccc(N(C)C)cc2)cc1,Potency,[4],39.8 µM (active)
same,Potency,[9],inactive
same,Potency,[12],inactive
same,Potency,[13],inactive
same,Potency,[10],15.8 µM (active)
CN(C)Cc1ccccc1-c1ccc2ncnc(NC3CCNCC3)c2c1,"activity change, negative = inhibition",[14]; [18],20.2%
same,"activity, negative = inhibition",[15]; [18],-2.13%
Fc1cccc(CSc2ncnc3c2ncn3[C@H]2CCCS2)c1,"activity change, negative = inhibition",[14]; [18],-5.08%
same,"activity, negative = inhibition",[15]; [18],3.04%
NS(=O)(=O)c1cc2c(cc1Cl)N[C@H](Cc1ccccc1)NS2(=O)=O,"activity change, negative = inhibition",[14]; [18],-4.23%
same,"activity, negative = inhibition",[15]; [18],1.94%
C/C(=N/O)[C@@H]1C[C@H](CC(=O)O)C1(C)C,"activity change, negative = inhibition",[14]; [18],10.6%
same,"activity, negative = inhibition",[15]; [18],18.2%
CC(C)(N=NC(C)(C)C1=NCCN1)C1=NCCN1,"activity change, negative = inhibition",[14]; [18],3.01%
same,"activity, negative = inhibition",[15]; [18],3.73%
O=C(O)c1cc(N=Nc2ccc([N+](=O)[O-])cc2)ccc1O,"activity change, negative = inhibition",[14]; [18],-28%
same,Potency,[16],> 92 µM
same,Potency,[1],> 92 µM
same,"activity, negative = inhibition",[15]; [18],-2.69%
same,Potency,[2],inactive
same,Potency,[3],inactive
same,Potency,[11],inactive
same,Potency,[7],inactive
same,Potency,[17],inactive
same,Potency,[9],10 µM (active)
COc1ccccc1-c1nc(NCc2ccccc2)c2ccccc2n1,"activity change, negative = inhibition",[14]; [18],24%
same,"activity, negative = inhibition",[15]; [18],0.0453%
C[C@]12CC[C@H]3c4ccc(O)cc4CC[C@@H]3[C@H]1CC[C@@H]2OC(=O)CCC1CCCC1,"activity change, negative = inhibition",[14]; [18],-8.48%
same,"activity, negative = inhibition",[15]; [18],1.67%
CN(C)c1ccc(-c2cc(NCc3ccccc3)ncn2)cc1,"activity change, negative = inhibition",[14]; [18],-19.2%
same,"activity, negative = inhibition",[15]; [18],-7.24%
Cc1cn([C@H]2C[C@H](N=[N+]=[N-])[C@H](CO)O2)c(=O)[nH]c1=O,"activity change, negative = inhibition",[14]; at 7.69 µM (top of the series),11.1%
same,"activity change, negative = inhibition",[14]; at 38 µM (top of the series),1.21%
same,"activity, negative = inhibition",[15]; at 7.69 µM (top of the series),-1.74%
same,"activity, negative = inhibition",[15]; at 38 µM (top of the series),22.1%
Cc1nc2cnc(OCc3ccccc3)nc2n(Cc2ccc(F)cc2)c1=O,"activity change, negative = inhibition",[14]; [18],-22.4%
same,"activity, negative = inhibition",[15]; [18],-3.29%
N=C(N)SCCc1ccncc1,"activity change, negative = inhibition",[14]; [18],3.09%
same,"activity, negative = inhibition",[15]; [18],3.81%
CC(=O)/C(=N\N=C(N)N)c1ccccc1,"activity change, negative = inhibition",[14]; [18],8.04%
same,"activity, negative = inhibition",[15]; [18],7.52%
CN(N=O)c1ccc(/C=C\c2ccnc3ccccc23)cc1,"activity change, negative = inhibition",[14]; [18],-0.154%
same,"activity, negative = inhibition",[15]; [18],-0.754%
O=C(O)CCC(=O)c1ccc(Cl)cc1,"activity change, negative = inhibition",[14]; [18],11.6%
same,"activity, negative = inhibition",[15]; [18],17.9%
COc1cccc(Cn2c(=O)c(C)nc3cnc(Oc4cccc(Cl)c4)nc32)c1,"activity change, negative = inhibition",[14]; [18],-22.3%
same,"activity, negative = inhibition",[15]; [18],-2.38%
COc1ccc2cc1Oc1ccc(cc1)C[C@H]1c3cc(c(OC)cc3CCN1C)Oc1c(OC)c(OC)cc3c1[C@@H](C2)N(C)CC3,"activity change, negative = inhibition",[14]; at 7.69 µM (top of the series),-3.56%
same,"activity change, negative = inhibition",[14]; at 17.2 µM (top of the series),-5.15%
same,"activity, negative = inhibition",[15]; at 7.69 µM (top of the series),-1.58%
same,"activity, negative = inhibition",[15]; at 17.2 µM (top of the series),-5.25%
O=C(O)[C@@H](S)[C@H](S)C(=O)O,"activity change, negative = inhibition",[14]; [18],8.2%
same,"activity, negative = inhibition",[15]; [18],1.47%
S=C(Nc1ccc2c(c1)Cc1ccccc1-2)Nc1ccc2c(c1)Cc1ccccc1-2,"activity change, negative = inhibition",[14]; [18],-4.53%
same,"activity, negative = inhibition",[15]; [18],3.09%
CNc1ncncc1-c1ccc(C(=O)N(C)C)cc1,"activity change, negative = inhibition",[14]; [18],-7.23%
same,"activity, negative = inhibition",[15]; [18],8.34%
CCN1CCc2c(C#N)c(NCc3ccccc3)nc(NCCO)c2C1,"activity change, negative = inhibition",[14]; [18],-9.55% [at 17.2 µM]
same,"activity, negative = inhibition",[15]; [18],-0.118% [at 17.2 µM]
